Screening results as filed in PubChem.
HSD17B inhib: HSD17B dehydrogenase inhibition. Q99714. recombinant HSD17B10, NADH fluorescence kinetic. Potency, µM (titrated, usually from 57.1 µM), for the others: at the top dose activity change, negative = inhibition, hits mostly inhibitors. 75,000 tested, 7.6% active. AID 893;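 also: the protocol describes HADH2 (HSD17B10) and not the HSD17B4 of the title; potency is read from the fitted curve at half-maximal effect; % is scaled to controls: 0 for no effect and ±100 for the full control effect; nearly all actives have a fitted effect of over 70% in size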
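Enzyme plus compound, 15 min room temperature; substrate mix added (NAD+ 1 mM, beta-hydroxybutyryl-CoA 90 uM final); plates read kinetically for NADH fluorescence. HADH2 was His-tagged, E. coli-derived, 20 nM.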
HADH2 inh: HADH2 (human) dehydrogenase inhibition. recombinant HADH2, NADH fluorescence, beta-hydroxybutyryl-CoA. Q99714. Potency, µM (doses to about 57.1 µM), inactives show top-dose activity change, negative = inhibition, most hits filed as inhibitors. 73,000 tested, 3.4% active; also: potency is read from the fitted curve at half-maximal effect; % is scaled to controls: 0 for no effect and ±100 for the full control effect; nearly all actives have a fitted effect of over 60% in size
Target sequence (Q99714 whole entry, looked up, one chain of several): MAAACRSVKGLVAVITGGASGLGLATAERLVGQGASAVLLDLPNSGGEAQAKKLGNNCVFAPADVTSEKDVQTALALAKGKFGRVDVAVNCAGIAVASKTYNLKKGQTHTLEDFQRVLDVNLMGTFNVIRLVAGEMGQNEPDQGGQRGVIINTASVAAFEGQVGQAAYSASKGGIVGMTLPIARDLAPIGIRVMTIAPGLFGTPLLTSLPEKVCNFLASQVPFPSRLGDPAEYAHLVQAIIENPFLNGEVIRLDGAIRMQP
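20 nM HADH2 + cpd, 15 min RT; add 1 mM NAD+/90 uM beta-hydroxybutyryl-CoA; kinetic fluorescence 360/450 nm, 4 min. Tris-HCl pH 9.0, 0.01% Tween-20.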
4-MU autofl: 4-MU region autofluorescence; compound autofluorescence, 340/450 nm, 4-MU equivalents; stronger effect = higher value; max dye-equivalent concentration, M; 59,000 tested, 11% active; AID 589; in the data active = max dye-equivalent concentration above about 10 nM; inconclusive = mostly about 1.1 nM to 9.6 nM
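Compounds in 100 mM Tris, pH 8.0, incubated 15 min at room temperature, then fluorescence read at 340 nm excitation/450 nm emission. Signal converted to 4-MU dye-equivalent concentration using an on-plate six-point 4-MU standard curve.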
PK Bst: pyruvate kinase (B. stearothermophilus) modulation; purified pyruvate kinase, luminescence ATP production; ribose 5-phosphate activator present at AC10; Potency, µM; 51,000 tested, 1.2% active; in the data active = potency below about 11 µM; inconclusive = mostly about 12 µM to 25 µM;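 the screen sought inhibitors and activators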;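 also: potency is read from the fitted curve at half-maximal effect; scaled between full activation by ribose 5 phosphate and full inhibition by luteolin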
AID923: qHTS Assay for Allosteric/Competitive Inhibitors of Caspase-1: Spectroscopic Profiling in AFC Spectral Region; compound fluorescence, AFC spectral region (405/520 nm); Potency, µM (highest dose often 57.5 µM), for the others: at the highest dose fluorescence increase, hits mostly activators; 75,000 tested, 1.1% active; also: potency is read from the fitted curve at half-maximal effect; 0% is about no effect
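Titrations up to 57 uM read every 20 sec for 3 min (405/520 nm) with 50 nM caspase 1 and 5 uM Ac-WEHD-AFC, pH 7.5 HEPES buffer. Fluorescence-vs-time intercept gave baseline, scaled against on-plate AFC standard.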
A350 fluor: compounds fluorescent in Alexa 350 spectral region. Compound autofluorescence, 340/450 nm, Alexa 350 dye-equivalents; stronger effect = higher value. max dye-equivalent concentration, M. 59,000 tested, 11% active. AID 590; in the data active = max dye-equivalent concentration above about 10 nM; inconclusive = mostly about 1.1 nM to 9.6 nM
The depositor's hits bear a star; i = inactive; ? = inconclusive; / = no result shown; [ ] = remark or other dose. Sampled rows, rich in hits. Any-hit rate of the full collection: about 13%. Unless noted, calls follow the shape of the dose curve; as a rule, active = well fitted curve in the direction sought with a large enough effect; inconclusive = small, poorly fitted or top-dose-only effect, or another doubt; inactive = no such curve, though single readings can be large; an effect the other way counts as inactive or inconclusive.

SMILES | HSD17B inhib | HADH2 inh | 4-MU autofl | PK Bst | AID923 | A350 fluor
COc1ccc(-c2nc(N)nc(C)c2Oc2ccccc2Br)c(O)c1 | -22% | -6% | i | 1.9* | 3% | i
c1cncc(CSc2ncnc3nc[nH]c23)c1 | 8%[11.4 µM] | 10%[11.4 µM] | i | / | -2%[11.5 µM] | i
CCn1cc(NC(=O)Nc2ccccc2C(=O)OC)c(C(N)=O)n1 | -12% | -15% | i | >57 | 0% | i
O=C(CCn1c(=O)oc2ccccc21)n1c(=O)oc2ccccc21 | -4% | 7.9µM* | i | >57 | 1% | i
O=S(=O)(O)c1ccc(-c2nnc(-c3ccccn3)nc2-c2ccc(S(=O)(=O)O)o2)o1 | 2%[11.4 µM] | ? | i | / | 0%[11.5 µM] | i
Cc1cc(O)c2c(-c3ccccc3)cc(=O)oc2c1 | 3% | -3% | ? | >57 | 0% | ?
Cc1ccc(Cn2ccc(NC(=O)c3c(-c4ccccc4Cl)noc3C)n2)cc1 | -3% | -4% | i | >57 | 3% | i
Cc1nn(Cc2ccc(Cl)cc2)c(C)c1NC(=O)c1cc(-c2ccc3c(c2)OCO3)on1 | -5% | -1% | 2.1e-08M* | >57 | -1% | 1.9e-08M*
CCCNC(=O)NC(=O)CSc1nnc(-c2ccncc2)n1CC | ? | 26% | 2.2e-08M* | >57 | 3% | 1.9e-08M*
Cc1sccc1C1C(C#N)=C(N)SC(N)=C1C#N | / | / | 1.2e-08M* | >26 | / | 1.5e-08M*
CCN1CCN(c2cc(C)c3cc(NC(=O)c4ccncc4)ccc3n2)CC1 | -22% | -11% | / | / | 3% | /
Cc1ccccc1N1C(=O)c2cc(S(N)(=O)=O)c(Cl)cc2N[C@H]1C | 16µM* | -14%[25.6 µM] | 1.7e-07M* | / | 1%[25.7 µM] | 1.5e-07M*
CCC(C)C(NCc1cccc(C)c1)C(=O)O (stereo not given) | -5% | 15% | ? | >57 | 2% | ?
O=C(O)CS(=O)(=O)c1ccc(Oc2ccc(S(=O)(=O)CC(=O)O)cc2)cc1 | 11% | 3% | 2.4e-08M* | >57 | 0% | 2.6e-08M*
COC(=O)c1ccc(C(NC(=O)OCc2ccccc2)/C(I)=C/[C@@H](C)C(=O)Nc2ccccc2)cc1 (stereo not given in full) | 13% | -6% | / | / | 0% | /
COC(=O)c1cc(-c2cccc(OC)c2)n[nH]1 | 5% | -13% | 1.3e-08M* | >57 | 0% | 1.7e-08M*
C=CCN1CCc2cc(O)c(O)cc2[C@H](c2ccccc2)C1 | 32µM* | ? | i | / | 0% | i
CCCn1c(C)nc2c(NC3CCCCC3)nc(C)nc21 | 4% | 8% | / | / | 0% | /
COC(=O)CSc1nnc(-c2ccncc2)n1N | 0% | -6% | i | >57 | -1% | i
COc1ccc(-c2nc(C#N)c(NCc3ccccc3Cl)o2)cc1 | 25µM* | 32µM* | i | >57 | -1% | i
Cc1nc(SCn2nnc3ccccc3c2=O)c2c(C)c(C)sc2n1 | -3% | 13% | i | >57 | 0% | i
C=CCN1C(=O)CS/C1=C(\C#N)S(=O)(=O)c1ccc(C)cc1 | 10µM* | 16µM* | i | >57 | -1% | i
COc1ccc(-c2cnnc(CCCn3ccnc3-c3ccccc3)n2)cc1 | 1%[11.4 µM] | -1%[11.4 µM] | / | / | -1%[11.5 µM] | /
Cc1ccc(S(=O)(=O)N2CCN(C(=O)c3cc(=O)[nH]c4ccccc34)CC2)c(C)c1 | 20µM* | -3% | ? | i | -1% | ?
Cc1cc(C)n(-c2ccc(C(=O)Nc3ccccn3)cc2)n1 | 6% | -9% | i | i | 3% | ?
SMILES | HSD17B inhib | HADH2 inh | 4-MU autofl | PK Bst | AID923 | A350 fluor
COc1c2ccoc2nc2c(OC)c(OCC(O)C(C)(C)O)ccc12 (stereo not given) | 20µM* | 93% | / | / | 6% | /
CCCn1c(C)nc2c(NCCN3CCCCC3)nc(C)nc21 | 8% | -3% | / | / | 3% | /
Cc1cc(N2CCN(C)CC2)nc2ccc(NC(=O)CCC(=O)NCCC3=CCCCC3)cc12 | ? | -17% | 1.5e-07M* | >57 | 1% | 1.4e-07M*
COC(=O)c1nc2cc(C)ccn2c1F | ? | -17% | / | / | 2% | /
CCc1c(C)sc(NC(=O)c2cc(-c3cc(OC)ccc3OC)on2)c1C#N | -14% | ? | 9.1e-08M* | >11 | 7% | 8.1e-08M*
COc1ccc(-c2nc(N)ncc2-c2csc(C)n2)c(O)c1 | 5% | 17% | i | >57 | -1% | i
COc1ccc(-c2cc(C(=O)NCCN3CCOCC3)c3ccccc3n2)cc1 | 32µM* | ? | 3.6e-07M* | i | 0% | 5.7e-07M*
Cc1cccc(Nc2ncnc3nc[nH]c23)c1 | 32µM* | ? | / | / | 1% | /
CC(Nc1ncnc2nc[nH]c12)c1ccccc1 (stereo not given) | 32µM* | -21% | / | / | 1% | /
COc1cc2[nH]c(=O)n(CCC(=O)NC3CCCC3)c(=O)c2cc1OC | 25µM* | -3% | ? | >57 | -1% | ?
COCn1c2ccccc2c2nnc(C(C)=O)nc21 | 1%[11.4 µM] | 1%[11.4 µM] | / | / | -2%[11.5 µM] | /
COCCNC(=O)CCn1c(=O)oc2ccccc21 | -2% | 0% | ? | >57 | 0% | 1.2e-08M*
COc1cc2[nH]c(=O)n(CCC(=O)N3CCN(c4cc(Cl)ccc4C)CC3)c(=O)c2cc1OC | -19% | -23% | i | >57 | 1% | i
CCN(CC)CCCC(C)n1c(-c2ccccc2)nc2c(NC3CCCCC3)nc(C)nc21 (stereo not given) | 25µM* | 18% | / | / | -3% | /
CCSc1nnc(NC(=O)c2cccc(OCc3c(C)noc3C)c2)s1 | -8% | 5% | i | >57 | 2% | ?
N#Cc1nc(Cc2ccccc2)oc1NCc1ccccc1Cl | -11% | -2% | i | ? | -1% | i
CN(C)c1ccc(-c2noc(-c3ccccc3O)n2)cc1 | 4µM* | 25µM* | 4.2e-07M* | i | 0% | 3.3e-07M*
C=C1CCC2C(CC2(C)C)C(=O)CCC1O (stereo not given) | -1% | / | / | / | -2% | /
c1coc(C2Nc3ccccc3-c3nc4ccccc4n32)c1 (stereo not given) | 13µM* | 16µM* | 3.2e-06M* | / | 10% | 3.4e-06M*
COc1cc(O)c(C(=O)O)c(O)c1 | 8% | / | / | / | -1% | /
CCc1ccc(C2C3=C(CC(C)(C)CC3=O)Nc3c2c(=O)[nH]c2nc(C)nn32)cc1 (stereo not given) | 7.9µM* | 0% | 2.5e-07M* | >57 | 3% | 3.2e-07M*
CC(=O)Nc1ccc(-c2cc3ccccc3o2)cc1 | / | / | i | ? | / | i
